According to PubChem BioAssay (EPA / NIEHS):
Values joined by “and” are separate entries in the source; they are usually repeats but may differ in a detail not shown here. Identical values can stand only once. A structure can be active in one record and inactive in another. Active and inactive are the calls of the source. The calls were made as follows: active = hit-call score of the fitted dose curve at least 0.9, where 1 is the maximum; inactive = score below 0.9.

Tests used:
[1] = read-out: Interleukin-8 (IL8), CXCL8 (gene 3576); assay: BSK_BE3C_IL8: BioMAP Diversity Plus: BE3C Assay for Interleukin-8 (IL8) Biomarker Activity (AID 2284280); settings: primary human bronchial epithelial cells
Outline: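 IL-8 signal gain, normalised to DMSO vehicle, was scored after a 24 h chemical exposure of primary human bronchial epithelial cells, with detection by ELISA.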

[2] = read-out: Epidermal growth factor receptor (EGFR), EGFR (gene 1956); assay: BSK_BE3C_EGFR: BioMAP Diversity Plus: BE3C Assay for Epidermal growth factor receptor (EGFR) Biomarker Activity (AID 2284281); settings: primary human bronchial epithelial cells
Outline: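 Compound is added to human bronchial epithelial cells, cells incubate 24 h, then EGFR is detected by ELISA. Values reflect positive-direction fitting relative to DMSO.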

KRT18 (gene 3875) = assay: BSK_BE3C_Keratin818: BioMAP Diversity Plus: BE3C Assay for Keratin 818 Biomarker Activity (AID 2284282); settings: primary human bronchial epithelial cells
Outline: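 Chemicals are added to human lung bronchial epithelial primary cells (BE3C system) and incubated 24 h. Keratin 8/18 is then measured by ELISA, with parallel SRB total-protein staining gauging overt cytotoxicity.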

[3] = read-out: Matrix Metallopeptidase 9 (MMP9), MMP9 (gene 4318); assay: BSK_BE3C_MMP9: BioMAP Diversity Plus: BE3C Assay for Matrix Metallopeptidase 9 (MMP9) Biomarker Activity (AID 2284283); settings: primary human bronchial epithelial cells
Outline: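 Endpoint is the ELISA MMP-9 signal in human primary bronchial epithelial cultures taken 24 h after chemical dosing. DMSO serves as negative control and baseline, with gain-of-signal fitting.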

[4] = read-out: Plasminogen activator inhibitor-1 (PAI1), SERPINE1 (gene 5054); assay: BSK_CASM3C_PAI1: BioMAP Diversity Plus: CASM3C Assay for Plasminogen activator inhibitor-1 (PAI1) Biomarker Activity (AID 2284284); settings: primary human coronary artery smooth muscle cells;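 also: PAI-1 protein level measured by ELISA 24 h after dosing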
[5] = read-out: Monocyte Chemoattractant Protein-1 (MCP1), CCL2 (gene 6347); assay: BSK_hDFCGF_MCP1: BioMAP Diversity Plus: hDFCGF Assay for Monocyte Chemoattractant Protein-1 (MCP1) Biomarker Activity (AID 2284285); settings: primary human foreskin fibroblasts
Outline: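 Human foreskin fibroblasts (hDFCGF system) were exposed to compound and secreted MCP-1 was measured by ELISA after 24 hours. Activity was fitted relative to DMSO. Cytotoxicity was checked by SRB total-protein staining in parallel cultures.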

[6] = read-out: Vascular cell adhesion molecule 1 (VCAM1), VCAM1 (gene 7412); assay: BSK_IMphg_VCAM1: BioMAP Diversity Plus: IMphg Assay for Vascular cell adhesion molecule 1 (VCAM1) Biomarker Activity (AID 2284286); settings: primary human endothelial cells with macrophages
Outline: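 Human venular endothelial cells co-cultured with macrophages; VCAM-1 quantified by ELISA 24 h after dosing, fitted in the positive direction against DMSO. Cytotoxicity was checked in parallel cultures by SRB total-protein staining (0.1% SRB after 10% TCA fixation, 560 nm).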

[7] = read-out: Intercellular Adhesion Molecule 1 (ICAM1), ICAM1 (gene 3383); assay: BSK_hDFCGF_ICAM1: BioMAP Diversity Plus: hDFCGF Assay for Intercellular Adhesion Molecule 1 (ICAM1) Biomarker Activity (AID 2284287); settings: primary human foreskin fibroblasts
Outline: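 Primary human foreskin fibroblasts (hDFCGF system) dosed with chemical; ICAM-1 quantified by ELISA at 24 h relative to DMSO. Parallel SRB total-protein staining to assess overt cytotoxicity.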

CD40, CD40 (gene 958) = assay: BSK_IMphg_CD40: BioMAP Diversity Plus: IMphg Assay for CD40 Biomarker Activity (AID 2284288); settings: primary human endothelial cells with macrophages
Outline: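 Venular endothelial cells co-cultured with macrophages (human primary), CD40 measured by ELISA 24 h after dosing. Positive-direction fit vs DMSO baseline; cytotoxicity tracked by SRB total-protein staining in parallel cultures.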

[8] = read-out: TIMP metallopeptidase inhibitor 2 (TIMP2), TIMP2 (gene 7077); assay: BSK_hDFCGF_TIMP2: BioMAP Diversity Plus: hDFCGF Assay for TIMP metallopeptidase inhibitor 2 (TIMP2) Biomarker Activity (AID 2284289); settings: primary human foreskin fibroblasts
Outline: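 Primary human foreskin fibroblasts in the hDFCGF system, dosed for 24 h; TIMP-2 level measured by ELISA, fitted in the positive direction against DMSO; cytotoxicity checked in parallel by sulforhodamine B total protein staining.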

[9] = read-out: Interleukin-1 alpha (IL1a), IL1A (gene 3552); assay: BSK_IMphg_IL1a: BioMAP Diversity Plus: IMphg Assay for Interleukin-1 alpha (IL1a) Biomarker Activity (AID 2284290); settings: primary human endothelial cells with macrophages
Outline: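 Human venular endothelial cells co-cultured with macrophages, IMphg system. IL-1α is measured by ELISA 24 h after dosing and fitted in the positive direction against DMSO. Cytotoxicity is assessed by SRB staining of parallel cultures.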

[10] = read-out: E-selectin (Homo sapiens) (UniProt P16581); assay: BSK_IMphg_ESelectin: BioMAP Diversity Plus: IMphg Assay for Eselectin Biomarker Activity (AID 2284291); settings: primary human endothelial cells with macrophages
Outline: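 Human venular endothelial cell–macrophage co-culture, E-selectin measured by ELISA 24 h after chemical dosing. Signal fitted in the positive direction against DMSO as negative control and baseline.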

[11] = BSK_IMphg_SRB: Viability Assessment in the BioMAP Diversity Plus: IMphg Assay (AID 2284292); settings: primary human endothelial cells with macrophages;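 also: measured one day after compound addition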
Outline: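 Human venular endothelial cells with macrophages, 24 h after chemical dosing; total protein by 0.1% SRB staining after 10% TCA fixation, read at 560 nm. Positive-direction fitting versus DMSO baseline.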

[12] = read-out: Macrophage colony-stimulating factor (MCSF), CSF1 (gene 1435); assay: BSK_IMphg_MCSF: BioMAP Diversity Plus: IMphg Assay for Macrophage colony-stimulating factor (MCSF) Biomarker Activity (AID 2284293); settings: primary human endothelial cells with macrophages
Outline: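 Co-culture of human venular endothelial cells and macrophages, 24 hours of chemical exposure. M-CSF quantified by ELISA, with parallel SRB total-protein staining for cytotoxicity; activity fitted relative to DMSO.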

[13] = read-out: Interleukin-10 (IL10), IL10 (gene 3586); assay: BSK_IMphg_IL10: BioMAP Diversity Plus: IMphg Assay for Interleukin-10 (IL10) Biomarker Activity (AID 2284294); settings: primary human endothelial cells with macrophages
Outline: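 Human venular endothelial cells cocultured with macrophages, dosed 24 h; IL-10 measured by ELISA, activity relative to DMSO. Cytotoxicity assessed in parallel cultures by sulforhodamine B total-protein staining.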

[14] = BSK_IMphg_SRB.Mphg: Macrophage Viability Assessment in the BioMAP Diversity Plus: IMphg Assay (AID 2284295); settings: primary human endothelial cells with macrophages
Outline: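 Venular endothelial cells co-cultured with macrophages, read 24 h after dosing. Total protein measured by 0.1% SRB staining after 10% TCA fixation, absorbance at 560 nm. Fitted in positive direction against DMSO baseline.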

[15] = read-out: Thrombomodulin, THBD (gene 7056); assay: BSK_LPS_Thrombomodulin: BioMAP Diversity Plus: LPS Assay for Thrombomodulin Biomarker Activity (AID 2284296); settings: primary human HUVEC with PBMC
Outline: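 Human umbilical vein endothelial cells co-cultured with PBMC and stimulated with LPS; cell-surface thrombomodulin measured by ELISA 24 hours after compound. Gain or loss versus DMSO; cytotoxicity checked by SRB staining in parallel cultures.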

[16] = IUF_NPC2c_oligodendrocyte_migration_120hr: Leibniz Research Institute for Environmental Medicine (IUF) 120-hour Neural Progenitor Cell Migration Assay for Oligodendrocyte Migration (NPC2c) (AID 2284297);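 also: O4-positive oligodendrocyte migration distance divided by radial glia migration distance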
Outline: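 Using fetal brain neural progenitor spheres differentiating in N2 medium at 37C, compounds were present for 120 h. Oligodendrocyte migration distance, normalized to radial glia migration, was measured from imaged O4 staining.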

[17] = IUF_NPC2a_radial_glia_migration_120hr: Leibniz Research Institute for Environmental Medicine (IUF) 120-hour Neural Progenitor Cell Migration Assay for Radial Glia Migration (NPC2a) (AID 2284298)
Outline: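 Exposure of 0.3 mm primary hNPC spheres runs day 0 to 120 h with a half-volume medium change at day 3. Fixed cells get Hoechst staining; high-content analysis of nuclear positions yields radial glia migration distance per well, compared against DMSO controls.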

[18] = IUF_NPC2a_radial_glia_migration_72hr: Leibniz Research Institute for Environmental Medicine (IUF) 72-hour Neural Progenitor Cell Migration Assay for Radial Glia Migration (NPC2a) (AID 2284299)
Outline: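 Primary hNPC spheres, fetal brain GW 16-19, on PDL/laminin; DMEM/F12 3:1 + 1% N2. Compound dosed day 0, 7 conc. + SC, half-medium refresh day 3. 72 h brightfield, migration distance core-to-front (um), 4 directions averaged.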

Measured: AC50

E-selectin (Homo sapiens), sequence (P16581 whole entry, looked up): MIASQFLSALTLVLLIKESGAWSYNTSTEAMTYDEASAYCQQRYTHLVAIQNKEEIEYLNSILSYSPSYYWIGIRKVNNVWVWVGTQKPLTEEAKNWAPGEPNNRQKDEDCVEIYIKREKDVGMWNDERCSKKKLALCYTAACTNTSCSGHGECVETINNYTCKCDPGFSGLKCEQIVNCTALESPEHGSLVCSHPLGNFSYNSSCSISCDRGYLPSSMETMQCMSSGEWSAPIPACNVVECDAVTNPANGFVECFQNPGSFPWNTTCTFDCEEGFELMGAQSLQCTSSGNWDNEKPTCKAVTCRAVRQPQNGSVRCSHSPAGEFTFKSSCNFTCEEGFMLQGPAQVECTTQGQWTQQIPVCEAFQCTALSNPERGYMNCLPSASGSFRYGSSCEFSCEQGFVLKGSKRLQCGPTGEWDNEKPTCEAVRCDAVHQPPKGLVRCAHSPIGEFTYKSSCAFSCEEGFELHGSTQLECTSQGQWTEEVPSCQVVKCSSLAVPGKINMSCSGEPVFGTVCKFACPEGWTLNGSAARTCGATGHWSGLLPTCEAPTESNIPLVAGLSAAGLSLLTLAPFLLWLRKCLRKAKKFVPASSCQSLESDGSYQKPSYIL

O=C(O)C(F)(F)C(F)(F)C(F)(F)C(F)(F)C(=O)O
inactive: [1] | [2] | KRT18 (gene 3875) | [3] | [4] | [5] | [6] | [7] | CD40, CD40 (gene 958) | [8] | [9] | [10] | [11] | [12] | [13] | [14] | [15]

CC(C)C(=O)OCCc1ccccc1
active: KRT18 (gene 3875) 0.522 µM
inactive: [1] | [2] | KRT18 (gene 3875) | [3] | [4] | [5] | [7] | [8] | [15]

CCCCCCCCCCCC(=O)N(C)CC(=O)O
inactive: [1] | [2] | KRT18 (gene 3875) | [3] | [4] | [5] | [7] | [8] | [15]
active: [5] 5.84 µM

Oc1ccccc1Cc1ccccc1O
inactive: [1] | [2] | KRT18 (gene 3875) | [3] | [4] | [5] | [7] | [8] | [15]
active: [3] 20 µM

CCCC(C)C(=O)OCC (centres undefined)
inactive: [1] | [2] | KRT18 (gene 3875) | [3] | [4] | [5] | [7] | [8] | [15]

CCCCNS(=O)(=O)c1ccccc1
inactive: [16] | [17] | [18]

Nc1nc(N)nc(-c2ccccc2)n1
inactive: [1] | [2] | KRT18 (gene 3875) | [3] | [4] | [5] | [7] | [8] | [15]

CC(CCC(=O)O)(c1ccc(O)cc1)c1ccc(O)cc1
inactive: [1] | [2] | KRT18 (gene 3875) | [3] | [4] | [5] | [7] | [8] | [15]

Cc1c(C(=O)c2c[nH]n(C)c2=O)ccc(S(C)(=O)=O)c1C1=NOCC1
inactive: [16] | [17] | [18]

C[N+](C)(C)CCCNS(=O)(=O)C(F)(F)C(F)(F)C(F)(F)C(F)(F)C(F)(F)C(F)(F)C(F)(F)C(F)(F)F
active: [1] 18.1 µM | [5] 44.8 µM and 44.4 µM | [6] 13.9 µM and 22.4 µM | CD40, CD40 (gene 958) 21.8 µM and 23.9 µM | [8] 8.16 µM | [10] 30 µM | [11] 34.3 µM and 42.3 µM | [13] 41 µM and 36.9 µM | [14] 46.2 µM and 30 µM | [15] 21.4 µM
inactive: [2] | KRT18 (gene 3875) | [3] | [4] | [7] | [8] | [9] | [10] | [12] | [15]

c1ccc(Nc2cccc3ccccc23)cc1
inactive: [1] | [4]
active: [2] 17.6 µM and 37 µM | KRT18 (gene 3875) 20 µM | [3] 20 µM and 26.6 µM | [5] 20.8 µM and 14.2 µM | [7] 33.6 µM and 34.1 µM | [8] 33 µM and 31.1 µM | [15] 33.7 µM and 31.2 µM
